Reference: PubChem BioAssay (NCI)
The panel holds about 83,000 compounds, 20% with a hit somewhere; the sample as a whole holds those more often.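 Testing used 96-well plates and a 48-hour single-concentration exposure. Example: -40 means 40% of the starting cells died.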 Values without a mark were called inactive. Active and inactive are the calls of the source. How the source made its calls: active means growth percent below 10; inactive means the rest.

Key:
Assay in all cases: NCI-60 one-dose screen, 48 h (100 = growth as untreated, 0 = no growth, -100 = all killed)
Settings in all cases: 10 µM unless noted
DU-145 prostate = system: DU-145 prostate
K-562 leukemia = system: K-562 leukemia
MALME-3M melanoma = system: MALME-3M melanoma
MDA-MB-231 breast = system: MDA-MB-231 breast
RXF 393 renal = system: RXF 393 renal
SF-268 CNS = system: SF-268 CNS
SF-295 CNS = system: SF-295 CNS
SF-539 CNS = system: SF-539 CNS
UACC-257 melanoma = system: UACC-257 melanoma
M14 melanoma = system: M14 melanoma
HCT-15 colon = system: HCT-15 colon
HT29 colon = system: HT29 colon
SNB-75 CNS = system: SNB-75 CNS
SNB-19 CNS = system: SNB-19 CNS
U251 CNS = system: U251 CNS
PC-3 prostate = system: PC-3 prostate
SK-MEL-5 melanoma = system: SK-MEL-5 melanoma
UACC-62 melanoma = system: UACC-62 melanoma
LOX IMVI melanoma = system: LOX IMVI melanoma
SK-MEL-28 melanoma = system: SK-MEL-28 melanoma

Row | SMILES | growth (DU-145 prostate) | growth (K-562 leukemia) | growth (MALME-3M melanoma) | growth (MDA-MB-231 breast) | growth (RXF 393 renal) | growth (SF-268 CNS) | growth (SF-295 CNS) | growth (SF-539 CNS) | growth (UACC-257 melanoma) | growth (M14 melanoma) | growth (HCT-15 colon) | growth (HT29 colon) | growth (SNB-75 CNS) | growth (SNB-19 CNS) | growth (U251 CNS) | growth (PC-3 prostate) | growth (SK-MEL-5 melanoma) | growth (UACC-62 melanoma) | growth (LOX IMVI melanoma) | growth (SK-MEL-28 melanoma)
1 | O=C1C2C(c3cccs3)C=C(c3ccc(Cl)cc3)N2C(=S)N1c1ccccc1 (stereo not given) | 110% | 101% | 115% | 86.3% | 102% | 96.7% | 104% | 93% | 105% | 101% | 112% | 114% | 97.9% | 94.4% | 97.9% | 85.7% | 97.8% | 88.8% | 98% | 105%
2 | CN1CCN(Cc2ccc(NC(=O)c3cncc(C#Cc4c(N)ncc5cc(F)ccc45)c3)cc2C(F)(F)F)CC1 | -88% (active) | -50% (active) | -75.3% (active) | -90.4% (active) | -59.9% (active) | 38.6% | 59.5% | 9.53% (active) | 41.5% | -75.8% (active) | -91.7% (active) | -74.8% (active) | 45.1% | -94.9% (active) | -97.5% (active) | 37.9% | -52.7% (active) | 29.4% | -81.4% (active) | -41.9% (active)
3 | CNC(=O)c1cc(Oc2ccc3nc(NC(=O)c4cc(C(F)(F)F)cc(C(F)(F)F)c4)sc3c2)ccn1 | 27.5% | 13.3% | 2.93% (active) | 8.74% (active) | -3.77% (active) | 23.6% | 3.03% (active) | 19.1% | 0.459% (active) | 22% | 32.1% | 31.5% | 28.5% | 15.5% | 14.2% | 8.79% (active) | -39.9% (active) | 2.25% (active) | 27.4% | 26.4%
4 | CCOC(=O)c1c2c(n3ccc(NC(=O)CCN4CCCC4)cc13)C(=O)c1ncccc1C2=O | -89.3% (active) | -40.3% (active) | 66.3% | -71.2% (active) | 47.5% | -67.8% (active) | 32.2% | -75.8% (active) | 105% | 63.7% | -78.1% (active) | -52.8% (active) | -97.5% (active) | -55.4% (active) | -88.5% (active) | -11.7% (active) | 68.6% | -12.4% (active) | -73% (active) | 96.4%
5 | Cc1ccc(C23CCC(=O)N2CCc2cncn23)cc1 (stereo not given) | 105% | 112% | 109% | 113% | 87% | 114% | 102% | 101% | 100% | 101% | 98.9% | 98.3% | 111% | 97.7% | 97.2% | 95% | 98.8% | 95.8% | 105% | 106%
6 | O=CN1N=C(c2cccc(Nc3ccncc3)c2)CC1c1ccc2c(c1)OCO2 (stereo not given) | 104% | 64.7% | 86.7% | 103% | 100% | 91.9% | 91.9% | 95.3% | 80.1% | 96.4% | 95.7% | 69.8% | 88.4% | 99.7% | 94.8% | 84.9% | 91.8% | 99.6% | 95.3% | 97.7%
7 | O=C(NCCN1CCOCC1)c1cncnc1Nc1ccc2c(ccn2Cc2ccccn2)c1 | 110% | 116% | 102% | 106% | 134% | 97.3% | 102% | 100% | 102% | 108% | 105% | 102% | 82.4% | 95.5% | 99.7% | 101% | 101% | 94.6% | 101% | 108%
8 | CCN1C(=O)N(CC)C2C1NC(=S)N2/N=C/C=C/c1ccccc1 (stereo not given) | 7.35% (active) | 10.9% | 53.7% | 18.5% | 18.8% | 20.8% | 3.58% (active) | -13.8% (active) | 55.1% | 5.45% (active) | 12.4% | 3.6% (active) | 42.2% | 19.5% | 15.5% | 20.6% | -30% (active) | 23% | 14.3% | 61%
9 | O=c1c2cccc3c(N4CCOCC4)ccc(c32)c2nc3ccccc3n12 | 109% | 80% | 97.7% | 82% | 131% | 109% | 86.3% | 90.5% | 96.2% | 104% | 81% | 93.7% | 79.1% | 95.8% | 90.7% | 99.9% | 73.4% | 62.1% | 84.8% | 107%
10 | CCCCC#Cc1c(I)n(C2OC(CO[Si](C)(C)C(C)(C)C)C3OC(C)(C)OC32)c(=O)[nH]c1=O (stereo not given) | 74.1% | 36.3% | 60.6% | 79% | -56.4% (active) | 98.4% | 113% | 88.1% | 55.1% | 76% | 68.2% | 69.3% | 85.5% | 97.6% | 82.6% | 84.4% | 90.4% | 81% | 19.3% | 68.9%
11 | COc1cc2c(c(OC)c1OC)CCC(c1cccc(NC(=O)c3cccc(Cl)c3)c1)O2 (stereo not given) | 102% | 72% | 86.6% | 88% | 96% | 90.6% | 74.4% | 103% | 94.2% | 86.6% | 83.6% | 73.7% | 85.6% | 91.8% | 91.1% | 66.6% | 79.6% | 68.1% | 96.2% | 92.1%
12 | C#C[C@]1(O)CC[C@H]2[C@@H]3CC=C4c5sc(-c6ccccc6)nc5CC[C@]4(C)[C@H]3CC[C@@]21C | 96.1% | 17.6% | 97.5% | 89% | 32.3% | 83.4% | 41.4% | 31.6% | 84.6% | 78.9% | 52.3% | 74.2% | 63.6% | 88% | 69.8% | 65.7% | 97.4% | 91.6% | 74.9% | 61.2%
13 | Cc1cc2c(C(C)C)c(O)c(O)c(/C=N/O)c2c(O)c1-c1c(C)cc2c(C(C)C)c(O)c(O)c(/C=N/O)c2c1O | -93.8% (active) | -9.09% (active) | 51% | 25.5% | -1.98% (active) | 26.3% | 16.7% | -11.3% (active) | 11.6% | 7.91% (active) | 29.3% | 1.38% (active) | 80.3% | 30.4% | 1.13% (active) | 27.9% | 16.3% | 9.12% (active) | -22.9% (active) | 19.8%
14 | CN1CCN(Cc2ccc(NC(=O)c3cc(C#Cc4cnc(N)c5ncccc45)n(C)n3)cc2C(F)(F)F)CC1 | 83.9% | 1.62% (active) | 79.9% | 102% | 69.3% | 102% | 102% | 70.5% | 102% | 113% | 58.4% | 91.4% | 142% | 103% | 38.5% | 98.9% | 93.6% | 100% | 91.5% | 100%
15 | c1ccc(Cn2cc3c(c2)-c2nc(Nc4ccccc4)ncc2CC3)cc1 | 83.2% [100 µM] | 108% [100 µM] | 83.5% [100 µM] | 65.2% [100 µM] | 48.6% [100 µM] | 76.9% [100 µM] | 57.6% [100 µM] | 64.3% [100 µM] | 98.2% [100 µM] | 92.9% [100 µM] | 116% [100 µM] | 117% [100 µM] | 63.7% [100 µM] | 84.1% [100 µM] | 69.1% [100 µM] | 72.8% [100 µM] | 79.4% [100 µM] | 82.7% [100 µM] | 85.6% [100 µM] | 92.5% [100 µM]
